Measured values published in the supplement of paper PMC6609913.
Structures can show the parent of a compound that is named as a salt. ± gives the standard deviation of the averaged measurements. The full ranking holds about 1,300 compounds; the median of “normalised cell viability” is about 1, and the lowest 2% start at about 0.15. Many of the other results were omitted from the sample, so the lowest values are more common in it than they were.

Test system: V-C8 + BRCA2 (BRCA2-proficient hamster cells)
Assay: normalised cell viability (fraction of plate median); higher = more viable cells (less toxic)
Details: 5 µM
Procedure, shortened: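 Hamster V-C8 cells with and without restored BRCA2 were exposed in 96-well plates to library drugs at 5 μM for 3 days (screen 1) or 6 days (screen 2). Cell viability was scored by resazurin assay, then median-plate normalised, averaging triplicate wells.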

Structure (SMILES)	normalised cell viability (treatment time: 3 days)	normalised cell viability (treatment time: 6 days)
C[CH2][Hg][S]c1ccccc1C(=O)[O-].[Na+] [Thimerosal]	0.106 ± 0.0062	0.118 ± 0.007
C[C@@H]1CC[C@H]2[C@@H](C)C(=O)O[C@@H]3O[C@@]4(C)CC[C@@H]1[C@]32OO4 [Artemisinin]	0.794 ± 0.024	0.87 ± 0.095
CC(CCc1ccccc1)NC(C)C(O)c1ccc(O)cc1 (stereo unspecified) [Nylidrin]	1.02 ± 0.0065	1.02 ± 0.051
CCC(=O)O[C@@](Cc1ccccc1)(c1ccccc1)[C@@H](C)CN(C)C [Levopropoxyphene napsylate]	0.979 ± 0.083	1.058 ± 0.0096
CCC(=O)O[C@H]1CC[C@H]2[C@@H]3CCC4=CC(=O)CC[C@]4(C)[C@H]3CC[C@]12C [Testosterone propionate]	0.906 ± 0.085	1 ± 0.1
C[C@@H]1C[C@@H]([C@H](O)CC2CC(=O)NC(=O)C2)C(=O)[C@@H](C)C1 [Cycloheximide]	0.146 ± 0.008	0.138 ± 0.016
CN1[C@@H]2CC[C@H]1C[C@@H](OC1c3ccccc3CCc3ccccc31)C2 [Deptropine citrate]	0.931 ± 0.016	0.869 ± 0.065
COc1ccc(CCN2CCC(Nc3nc4ccccc4n3Cc3ccc(F)cc3)CC2)cc1 [Astemizole]	0.118 ± 0.0065	0.102 ± 0.0063
CCC(C)C1O[C@]2(C=C[C@@H]1C)C[C@@H]1CC(C/C=C(\C)[C@@H](OC3C[C@H](OC)[C@@H](OC4C[C@H](OC)[C@@H](O)[C@H](C)O4)[C@H](C)O3)[C@@H](C)/C=C/C=C3\COC4[C@H](O)C(C)=CC(C(=O)O1)[C@]34O)O2 (stereo partly specified) [Avermectin B1a]	0.303 ± 0.021	0.193 ± 0.025
CCCCCC[C@H]1C(=O)O[C@H](C)[C@H](NC(=O)c2cccc(NC=O)c2O)C(=O)O[C@@H](C)[C@@H]1OC(=O)CC(C)C [Antimycin A]	0.148 ± 0.012	0.124 ± 0.011
CC(=O)NC1CCSC1=O (racemic) [N-Acetyl-DL-homocysteine Thiolactone]	1.05 ± 0.096	1.06 ± 0.11
CNCC(O)c1ccc(O)cc1 (racemic) [(+,-)-Synephrine]	1.01 ± 0.085	1.01 ± 0.022
CCCC(C)(COC(N)=O)COC(=O)NC(C)C (stereo unspecified) [Carisoprodol]	0.992 ± 0.042	1.09 ± 0.04
COc1ccc2c(c1)[C@]13CCCC[C@@H]1[C@H](C2)N(C)CC3 [Dextromethorphan hydrobromide monohydrate]	1.13 ± 0.078	1.02 ± 0.054
C=C1[C@@H]2CC[C@H]3[C@]4(C)C[C@H](O[C@@H]5O[C@H](CO)[C@@H](OS(=O)(=O)O)[C@H](OS(=O)(=O)O)[C@H]5OC(=O)CC(C)C)C[C@@H](C(=O)O)[C@H]4CC[C@]3(C2)[C@@H]1O [Atractyloside potassium salt]	1.08 ± 0.093	1.15 ± 0.031
OC(c1ccccc1)(c1ccccc1)C1CCNCC1 [Azacyclonol]	0.985 ± 0.041	1.03 ± 0.042
CO[C@]12C[C@@H](COC(=O)c3cncc(Br)c3)CN(C)[C@@H]1Cc1cn(C)c3cccc2c13 [Nicergoline]	0.81 ± 0.019	0.926 ± 0.01
Fc1ccc(C(OCCN2CCN(CCCc3ccccc3)CC2)c2ccc(F)cc2)cc1	0.18 ± 0.0028	0.191 ± 0.0064
